# The supplement of paper PMC8728848
# Only a selection was taken, and the strongest signals are over-represented in it overall.
# B1: Epa1to9 (Candida glabrata) (protein)
# chain: MGSSHHHHHHSSGLVPRGSHMTSSNDISLASKDPTTFPLGCSPDITTPKKGLSMELYSYDFRKKGSYPCWDAAYLDPNYPRTGYKSHRLLAKVDGVTGNINFYYHATKGCTPQLGHLPASYNYPKPLTMTNFTMLLYGYFRPKVTGFHTFTISADDLLFVNFGAGNAFDCCRRDSSADHFGNYQAYAIWGSKTAKDELTVHLDAGVYYPIRLFYNNRDYHGALSFTFKTESNENTVSDFSEYFFSLDDTEEGCPGLISYD
# Tests used:
# Assay in all cases: glycan array binding signal (z-score within array); higher = stronger binding
# Details in all cases: glycan notation: IUPAC condensed, linker removed
# [1] = molecular target: Fuc(a1-2)Gal(b1-3)GlcNAc(b1-3)Gal(b1-4)Glc
# Method in brief: (§1)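 From the Consortium for Functional Glycomics database, 3228 arrays were curated, keeping only those whose protein sequence was available. Binding is given as a within-array Z-score averaged across arrays sharing a protein sequence and across linkers. Negative Z-scores can be read as non-binding.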
# Fuc(a1-2)Gal(b1-4)Glc = molecular target: Fuc(a1-2)Gal(b1-4)Glc
# Method in brief: as §1
# [2] = molecular target: Fuc(a1-2)Gal(b1-4)GlcNAc(b1-3)GalNAc
# Method in brief: as §1
# [3] = molecular target: Fuc(a1-2)Gal6S(b1-3)GlcNAc
# Method in brief: as §1
# [4] = molecular target: Fuc(a1-2)[Gal(a1-3)]Gal(b1-4)[Fuc(a1-3)]GlcNAc
# Method in brief: as §1
# [5] = molecular target: Fuc(a1-2)[GalNAc(a1-3)]Gal(b1-3)GalNAc(b1-3)Gal(a1-4)Gal(b1-4)Glc
# Method in brief: as §1
# [6] = molecular target: Fuc(a1-2)[GalNAc(a1-3)]Gal(b1-4)GlcNAc(b1-2)Man(a1-3)[Fuc(a1-2)[GalNAc(a1-3)]Gal(b1-4)GlcNAc(b1-2)Man(a1-6)]Man(b1-4)GlcNAc(b1-4)GlcNAc
# Method in brief: as §1
# [7] = molecular target: Fuc(a1-3)[Gal(b1-4)]GlcNAc(b1-3)GalNAc
# Method in brief: as §1
# [8] = molecular target: Gal(a1-3)Gal(b1-4)GlcNAc(b1-2)Man
# Method in brief: as §1
# Gal(a1-4)GlcNAc = molecular target: Gal(a1-4)GlcNAc
# Method in brief: as §1
# Gal(b1-3)Gal(b1-4)GlcNAc = molecular target: Gal(b1-3)Gal(b1-4)GlcNAc
# Method in brief: as §1
# Gal(b1-3)GalNAc(b1-3)Gal = molecular target: Gal(b1-3)GalNAc(b1-3)Gal
# Method in brief: as §1
# [9] = molecular target: Gal(b1-3)GalNAc(b1-4)Gal(b1-4)Glc
# Method in brief: as §1
# [10] = molecular target: Gal(b1-3)GalNAc(b1-4)[Neu5Ac(a2-3)]Gal(b1-4)Glc
# Method in brief: as §1
# [11] = molecular target: Gal(b1-3)[Neu5Ac(a2-6)]GalNAc
# Method in brief: as §1
# [12] = molecular target: Gal(b1-4)GlcNAc(b1-2)Man(a1-3)[Gal(b1-4)GlcNAc(b1-2)Man(a1-6)]Man(b1-4)GlcNAc(b1-4)GlcNAc
# Method in brief: as §1
# [13] = molecular target: Gal(b1-4)GlcNAc(b1-2)Man(a1-3)[Man(a1-6)]Man(b1-4)GlcNAc(b1-4)GlcNAc
# Method in brief: as §1
# [14] = molecular target: Gal(b1-4)GlcNAc(b1-2)[Gal(b1-4)GlcNAc(b1-6)]Man(a1-6)[Gal(b1-4)GlcNAc(b1-2)Man(a1-3)]Man(b1-4)GlcNAc(b1-4)[Fuc(a1-6)]GlcNAc
# Method in brief: as §1
# [15] = molecular target: Gal(b1-4)GlcNAc(b1-3)Gal(b1-3)GlcNAc
# Method in brief: as §1
# [16] = molecular target: Gal(b1-4)GlcNAc(b1-3)Gal(b1-4)GlcNAc
# Method in brief: as §1
# [17] = molecular target: Gal(b1-4)GlcNAc(b1-3)Gal(b1-4)GlcNAc(b1-3)Gal(b1-4)GlcNAc(b1-3)Gal(b1-4)GlcNAc(b1-3)Gal(b1-4)GlcNAc(b1-2)Man(a1-3)[Gal(b1-4)GlcNAc(b1-3)Gal(b1-4)GlcNAc(b1-3)Gal(b1-4)GlcNAc(b1-3)Gal(b1-4)GlcNAc(b1-3)Gal(b1-4)GlcNAc(b1-2)Man(a1-6)]Man(b1-4)GlcNAc(b1-4)GlcNAc
# Method in brief: as §1
# [18] = molecular target: Gal3S(b1-3)[Fuc(a1-4)]GlcNAc
# Method in brief: as §1
# Gal3S(b1-4)Glc = molecular target: Gal3S(b1-4)Glc
# Method in brief: as §1
# Gal6S(b1-3)GlcNAc6S = molecular target: Gal6S(b1-3)GlcNAc6S
# Method in brief: as §1
binder,measurement,setting,value
B1,glycan array binding signal (z-score),[1],-0.354
same,glycan array binding signal (z-score),Fuc(a1-2)Gal(b1-4)Glc,-0.307
same,glycan array binding signal (z-score),[2],-0.34
same,glycan array binding signal (z-score),[3],0.035
same,glycan array binding signal (z-score),[4],-0.276
same,glycan array binding signal (z-score),[5],-0.349
same,glycan array binding signal (z-score),[6],-0.318
same,glycan array binding signal (z-score),[7],-0.293
same,glycan array binding signal (z-score),[8],0.008
same,glycan array binding signal (z-score),Gal(a1-4)GlcNAc,1.94
same,glycan array binding signal (z-score),Gal(b1-3)Gal(b1-4)GlcNAc,4.22
same,glycan array binding signal (z-score),Gal(b1-3)GalNAc(b1-3)Gal,3.67
same,glycan array binding signal (z-score),[9],4.67
same,glycan array binding signal (z-score),[10],2.83
same,glycan array binding signal (z-score),[11],4.47
same,glycan array binding signal (z-score),[12],1.17
same,glycan array binding signal (z-score),[13],-0.161
same,glycan array binding signal (z-score),[14],3.13
same,glycan array binding signal (z-score),[15],-0.107
same,glycan array binding signal (z-score),[16],-0.064
same,glycan array binding signal (z-score),[17],0.122
same,glycan array binding signal (z-score),[18],-0.345
same,glycan array binding signal (z-score),Gal3S(b1-4)Glc,-0.283
same,glycan array binding signal (z-score),Gal6S(b1-3)GlcNAc6S,4.86
